The record followed here is PubChem BioAssay.

The experiment has as its system Inhibin beta A chain (activin A). Description: INHBA (activin A) binders on microarrays, primary screen, biochemical, small-molecule microarray, 635 nm fluorescence scan (AID 1107).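 Note: mouse activin A protein probed at 4.33 µg/mL on printed slides; score merges bound-protein fluorescence near 667 nm with spot signal-to-noise.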 Conditions: small-molecule microarray binding, higher = more signal.
Compound `COc1cc2c(cc1O)C(C)N(Cc1ccc([N+](=O)[O-])o1)CC2` (stereo not given) had a composite z-score of 1.31. In the case of `COCCOC(=O)N1C(=O)[C@@]2(c3cc(C#Cc4ccc(OC)cc4)ccc31)[C@H](c1ccc(O)cc1)N1[C@H](c3ccccc3)[C@H](c3ccccc3)OC(=O)[C@H]1[C@@H]2C(=O)N1CCCCCCC1` it was 1.31; in that of `COc1ccc([Si](C)(C)[C@@H]2[C@@H](CC(=O)N(CCO)Cc3ccccc3)O[C@]3(C(=O)N(Cc4cccc(N5C(=O)c6cccc7cccc5c67)c4)c4ccccc43)[C@H]2C)cc1`, 0.539. In the case of `Cc1ccc(S[C@]2(C(=O)O)CC(=O)N(Cc3ccccc3Cl)[C@@H]2c2ccc(CO)cc2I)cc1` it was 0.164; in that of `COC(=O)C1=CC(CCCO)=CC(C2CC2)N(C)C=C1C(=O)OC` (stereo not given), 0.576. In the case of `COCCOC(=O)N1C(=O)[C@@]2(c3cc(C#CCC(C(=O)OC)C(=O)OC)ccc31)[C@H](C(=O)N1CCc3cc(OC)c(OC)cc3C1)[C@H]1C(=O)O[C@H](c3ccccc3)[C@H](c3ccccc3)N1[C@@H]2c1ccc(OCCO)cc1` it was 0.541; in that of `COc1ccc([Si](C)(C)[C@H]2[C@H](CCO)O[C@@]3(C(=O)N(Cc4cccc(N5C(=O)COc6ccccc65)c4)c4ccccc43)[C@@H]2C)cc1`, -0.348; in that of `CN(C)CCCNC(=O)[C@@]1(C)c2ccccc2C(=O)N(Cc2ccccc2)[C@H]1c1ccc(CO)cc1`, 1. `COC(=O)c1c2oc(c1C(=O)OC)C(=O)N(Cc1ccccc1)Cc1cn(nn1)C[C@H](Cc1ccccc1)NC(=O)N[C@H](CO)CC2` had a composite z-score of 0.0809. The compound `[N-]=[N+]=NCc1ccccc1[C@H]1OC(c2ccc(OCCCO)cc2)=N[C@@]1(CCS(=O)(=O)c1ccccc1)C(=O)N1CCCCC1` had a composite z-score of 1.57.

For the compound `O=C(CS)NCCCCCNC(=O)[C@@H]1C[C@@H]2C(=O)N3CCC[C@H]3C(=O)N2[C@@H]1c1cccc(OCCO)c1`, the composite z-score is -0.525. `COCCOC(=O)N1C(=O)[C@@]2(c3cc(C#CCCO)ccc31)[C@H](C(=O)Nc1nc3ccccc3s1)[C@H]1C(=O)O[C@H](c3ccccc3)[C@H](c3ccccc3)N1[C@@H]2c1ccccc1OCCO` registered a composite z-score of 0.923. `C[C@@H]1NC(=O)[C@@]23C(=O)N[C@@H](Cc4ccccc4)C2[C@H](C)[C@@]2(C)O[C@H]2C3/C=C/C/C=C\CNC(=O)[C@@H]2CCCN2C1=O` (stereo not given in full) gave a composite z-score of 1.35.

Consider `CCC[C@@H]1C[C@@]1(CCC)[C@@H](NC(=O)OCc1ccccc1)c1ccc(-c2ccccc2)cc1`, for which the composite z-score is 1.47.

In turn, `CC[C@H]1C2=C3C(CC[C@H]4C(OCc5ccc(F)cc5C(F)(F)F)OC[C@](C)([C@@H]34)N(C(=O)OC(C)(C)C)C2)C(COC)C1COC` (stereo not given in full) came in with a composite z-score of 0.561. Under `CC(C)(C)OC(=O)CC[C@@]1(C(=O)NCc2ccccc2)N=C(c2ccc(OCCCO)cc2)O[C@@H]1c1ccccc1N=[N+]=[N-]` stands 0.795. Under `CCC(CC)C(O)C1C=CC2C(=O)N(c3ccccc3)C(=O)C2N1Nc1ccc(C(C)C)cc1` (stereo not given) stands 0.916; under `C[C@H]1NC(=O)[C@@]23C(=O)N[C@@H](Cc4ccccc4)C2[C@H](C)[C@@]2(C)O[C@H]2C3/C=C/C/C=C\CNC(=O)[C@H](Cc2ccccc2)NC1=O` (stereo not given in full), 1.34.

`COCCOC(=O)N1C(=O)[C@@]2(c3cc(C#CC4=CCCCC4)ccc31)[C@H](C(N)=O)[C@H]1C(=O)O[C@H](c3ccccc3)[C@H](c3ccccc3)N1[C@@H]2c1ccccc1OCCO` displayed a composite z-score of 0.455. Under `CCOC(=O)C[C@H]1[C@H](OC(=O)c2cc3ccccc3oc2=O)[C@@H](NC(=O)c2ccc(-c3ccccc3)cc2)c2cc(OCCCO)ccc2N1C(=O)c1ccc2ccccc2n1` stands 0.379. In the case of `COC(=O)[C@@]1(Cc2ccc(F)cc2)[C@H]2c3cc(C(=O)N(C)C)n(Cc4cc(F)cc5c4OCOC5)c3C[C@H]2CN1C(=O)c1ccccc1` it was 0.677; in that of `COC(=O)[C@@]1(Cc2ccccc2)[C@@H]2C(=CC(=O)[C@H]2CC(=O)C(=O)N(C)C)CN1C(=O)c1ccccc1`, 1.25; in that of `CN1C(=O)C2C=CC(C(O)c3ccc(F)cc3)N(Nc3ccccc3)C2C1=O` (stereo not given), 0.623. Under `CCCC[C@@H]1C[C@H]1[C@@H](NC(=O)c1ccccc1)c1ccc(C(F)(F)F)cc1` stands 0.986; under `COc1ccc([Si](C)(C)[C@H]2[C@H](CCn3cc([C@H](O)c4ccccc4)nn3)O[C@@]3(C(=O)N(Cc4ccc(N5C(=O)c6cccc7cccc5c67)cc4)c4ccccc43)[C@@H]2C)cc1`, -1.13. Take `C[N+](C)(C)CCCC[C@@H]1NC(=O)[C@H]2C[C@@H](C(=O)NCCCCCCN)[C@@H](c3ccc(O)cc3)N2C1=O`: the composite z-score was -0.695.

`O[C@@H](Cc1ccccc1)[C@@H](/C=C/C1CC1)N(CC#Cc1ccccc1)Cc1cccc(Cl)c1` showed a composite z-score of 0.285.

`CCOC(=O)C[C@H]1[C@H](OC(=O)c2ccccc2-c2ccccc2)[C@@H](NC(=O)c2ccc(-c3ccccc3)cc2)c2cc(OCCCO)ccc2N1C(=O)c1ccc2ccccc2n1`: the composite z-score is 0.392. `CN(C)c1ccc(C(O)C2C=CC3C(=O)N(c4ccccc4)C(=O)C3N2Nc2ccc([N+](=O)[O-])cc2)cc1` (stereo not given) came in with a composite z-score of 1.4.

The compound `COC(=O)[C@@]1(Cc2ccc(OC)cc2)[C@H]2c3cc(C(=O)N4CCCC4)n(Cc4c(-c5ccccc5)noc4C)c3C[C@H]2CN1C(=O)c1ccccc1` had a composite z-score of 0.641. Under `COc1ccc(-c2nc(-c3ccccc3)c3c(c2C)CO[Si]3(C(C)C)C(C)C)cn1` stands 0.468; under `O=C1O[C@@H](c2ccccc2)[C@@H](c2ccccc2)N2[C@@H](c3ccc(O)cc3)[C@]3(C(=O)Nc4ccc(C#CC5=CCCCC5)cc43)[C@@H](C(=O)NC[C@H](O)c3ccccc3)[C@H]12`, 1.02; under `CO[C@H]1O[C@H](CO)[C@@H](OC(=O)Nc2ccccc2-c2ccccc2)[C@H](OC(=O)Nc2ccc3c(c2)OCO3)[C@H]1OC(=O)Nc1ccc2c(c1)OCO2`, 0.752. On to `COC(=O)[C@@]1(Cc2ccc(F)cc2)[C@H]2c3cc(C(=O)N4CCCC4)n(CCN4CNCC4=O)c3C[C@H]2CN1C(=O)c1ccccc1`, for which the composite z-score came to 0.781.

On to `CN(C)CCCNC(=O)[C@@H]1c2ccccc2C(=O)N(Cc2ccccc2Cl)[C@H]1c1ccc(CO)cc1`, for which the composite z-score is 0.828.
